From PubChem BioAssay
Results filed as inconclusive are left out. The source made the active and inactive calls.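 The calls were made as follows, unless noted: active = viability loss from added drug above about 55%, and viability with drug at most 40%, in both replicates (limit read from the data, passing the limit was not always enough); inconclusive = both conditions met in only one replicate; inactive = neither replicate meets both conditions.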

How the values were obtained:
[1] = reducers of endogenous Her2 protein level, primary screen, SKBR3 breast tumor cells, AlphaScreen, ATP viability (AID 461;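 active = Her2 level under about 52% in both replicate screens, with viability over 70% of control, limit read from the data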;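 as to Her2 level: lower value means less Her2 protein in the cells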;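 as to viability: percent of carrier control wells set as 100% viability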); conditions: 18-24 h, measured here: SKBR3 viability, ATP luminescence, at 10 µM
[2] = molecular target: Receptor tyrosine-protein kinase erbB-2 (Homo sapiens) (UniProt P04626); test: as above; conditions: 18-24 h, at 10 µM, stronger effect = lower value
Receptor tyrosine-protein kinase erbB-2 (Homo sapiens), sequence (P04626 whole entry, looked up): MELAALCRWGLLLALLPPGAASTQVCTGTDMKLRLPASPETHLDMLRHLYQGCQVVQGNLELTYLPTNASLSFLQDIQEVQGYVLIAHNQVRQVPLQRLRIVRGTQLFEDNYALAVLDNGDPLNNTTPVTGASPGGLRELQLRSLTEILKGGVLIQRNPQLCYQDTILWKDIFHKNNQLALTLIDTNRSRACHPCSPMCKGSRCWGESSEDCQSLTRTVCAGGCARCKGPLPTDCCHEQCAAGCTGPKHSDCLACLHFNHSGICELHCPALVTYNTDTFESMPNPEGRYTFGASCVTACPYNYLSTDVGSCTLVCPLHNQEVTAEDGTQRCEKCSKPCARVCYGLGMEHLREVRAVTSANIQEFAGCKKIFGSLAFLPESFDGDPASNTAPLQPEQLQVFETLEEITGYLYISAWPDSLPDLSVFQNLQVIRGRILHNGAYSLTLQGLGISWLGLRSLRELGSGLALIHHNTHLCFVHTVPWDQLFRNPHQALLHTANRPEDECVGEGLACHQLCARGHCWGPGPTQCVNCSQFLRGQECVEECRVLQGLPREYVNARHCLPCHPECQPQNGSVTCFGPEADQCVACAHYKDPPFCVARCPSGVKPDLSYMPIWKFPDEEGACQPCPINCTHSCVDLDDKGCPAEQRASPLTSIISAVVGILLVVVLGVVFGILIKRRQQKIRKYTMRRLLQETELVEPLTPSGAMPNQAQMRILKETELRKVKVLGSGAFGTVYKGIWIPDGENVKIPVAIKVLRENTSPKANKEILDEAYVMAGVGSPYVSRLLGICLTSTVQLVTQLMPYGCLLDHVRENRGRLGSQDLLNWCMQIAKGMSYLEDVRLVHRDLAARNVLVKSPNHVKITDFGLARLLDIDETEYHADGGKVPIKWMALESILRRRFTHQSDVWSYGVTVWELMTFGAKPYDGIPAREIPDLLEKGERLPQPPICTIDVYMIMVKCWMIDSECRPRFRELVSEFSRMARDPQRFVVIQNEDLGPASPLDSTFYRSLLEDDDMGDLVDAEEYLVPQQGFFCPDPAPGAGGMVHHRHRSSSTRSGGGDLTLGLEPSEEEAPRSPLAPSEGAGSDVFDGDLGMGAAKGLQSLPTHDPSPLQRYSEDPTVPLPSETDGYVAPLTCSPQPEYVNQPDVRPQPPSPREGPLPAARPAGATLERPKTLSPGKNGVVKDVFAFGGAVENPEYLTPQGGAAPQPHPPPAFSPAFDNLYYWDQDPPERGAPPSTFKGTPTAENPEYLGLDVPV

[3] = SK-BR-3 cell growth inhibitors, pilot screen, 24 h, human (AID 572;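 active = viability at or below 10% of carrier control in both of two separate runs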;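 also: compound exposure lasted between 18 and 24 h rather than exactly 24 h; 100% = carrier-treated control wells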); conditions: SK-BR-3 viability, CellTiter-Glo luminescence, at 10 µM, stronger effect = lower value
[4] = reversal of MRP1-mediated doxorubicin resistance, pilot screen, H69AR cells, doxorubicin co-treatment (AID 601); conditions: CellTiter-Glo, 72 h, at 10 µM; for differential viability (reversal): stronger effect = higher value
[5] = 384-well plate pilot, post-Golgi transport modulator project, inhibition of yeast transport mutant growth (AID 636; in the data active = inhibition above about 31%); conditions: absorbance 615 nm, about 18 h, stronger effect = higher value
[6] = growth suppression of yeast trafficking mutant, preliminary HTS, modulators of trafficking downstream of Golgi apparatus project, 1536-format plate, OD 615 nm (AID 637; in the data active = inhibition above about 30%); conditions: yeast transport mutant growth, absorbance 615 nm, 18 h; stronger effect = higher value
[7] = HUVEC growth inhibition – cell-based, human, primary screen (AID 575;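 active = viability at or below 30% in both replicate assays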;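 also: 100% = median of untreated cell wells with 0.1% DMSO on each plate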); conditions: HUVEC proliferation, CellTiter-Glo luminescence, 72 h; at 10 µM; stronger effect = lower value
[8] = growth inhibitors of H69AR lung tumor, primary screen, human, duplicate replicates (AID 580;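 active = viability at or under a set limit in both replicates, limit being median viability minus 3 SD, cut at about 48% in these data, passing the limit was not always enough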;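 also: 100% = mean luminescence of untreated wells and 0% = no signal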); conditions: H69AR lung tumor cells viability, ATP luminescence, 72 h; at 10 µM; stronger effect = lower value
[9] = OD615 S. cerevisiae growth inhibition, permissive medium, pilot counter-assay, permissive growth control for S. cerevisiae lifespan shortening project (AID 705;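 active = growth inhibition above 25% in both replicates, a cutoff set 3 SD above the mean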); conditions: OD615, 24 h, at 10 µM, stronger effect = higher value
[10] = Restrictive medium S. cerevisiae growth inhibition, OD615, pilot screen of yeast lifespan reduction project, restrictive growth control (AID 706;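 active = growth inhibition above a set limit, 3 SD over mean compound inhibition, in both replicates, cut at about 43% in these data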;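 also: modified DeaD lifespan yeast strain shifted to restrictive glucose medium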); conditions: OD615, 48 h, at 10 µM, stronger effect = higher value
[11] = viability gain of MRP-1-high H69AR cells under doxorubicin, pilot screen, MRP-1 activator project, CellTiter-Glo, duplicate (AID 807;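 active = viability increase at or above a cutoff of the median across tested compounds plus 3 SD, cut at about 8.5% in these data, passing the limit was not always enough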;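 also: compound pretreatment 18-22 h then 72 h combined with doxorubicin; 0% = doxorubicin alone and 100% = vehicle without doxorubicin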); conditions: H69AR viability with doxorubicin, CellTiter-Glo luminescence; at 10 µM; stronger effect = higher value
[12] = growth suppression of beta-catenin knockout HCT116, pilot screen, human colon tumor cells (AID 823;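 active = cell viability at or below a set limit in both duplicate runs, the limit being the all-compound median minus 4 SD, cut at about 23% in these data, passing the limit was not always enough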;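 also: 0% = wells killed by 20 µM Hyamine and 100% = untreated DMSO cell wells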); conditions: CellTiter-Glo, 60 h, at 10 µM, stronger effect = lower value
[13] = growth suppression of PTEN-deleted HCT116, pilot screen, cell-based, HCT116 clonal line, CellTiter-Glo (AID 824;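 active = viability at or below 27.92% in each of two runs, the all-compound median minus 4 SD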;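 also: 0% = 20 µM Hyamine control and 100% = vehicle cell control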); conditions: 60 h, at 10 µM, stronger effect = lower value
[14] = inhibitors of the yeast RAM network, pilot screen, dse1pr::URA3 reporter, 5-FOA selection (AID 869;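 active = inhibition over a set limit, the all-compound mean plus 3 SD, in both replicate runs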;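 also: 0% = DMSO wells with no growth and 100% = 10 µM 1-NA-PP1 with full growth; RAM network block rescues cells from 5-FOA so hits raise OD615 growth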); conditions: S. cerevisiae dse1pr::URA3 5-FOA growth, OD615, 2 d; at 10 µM; stronger effect = higher value; strain carries analog-sensitive mutant Cbk1 kinase
[15] = H69AR cells + 2 uM doxorubicin, measured here: viability with 2 uM doxorubicin, stronger effect = lower value
[16] = H69AR cells, compound alone cytotoxicity

Structure (SMILES)	viability [1] [%]	Her2 level [2]	viability [3]	differential viability (reversal) ([4]; H69AR cells + 2 uM doxorubicin)	viability [4, 15] [%]	viability [4, 16] [%]	inhibition [5]	inhibition [6]	viability [7]	viability [8]	growth inhibition [9]	growth inhibition [10]	viability increase [11]	viability [12]	viability [13]	inhibition [14]
O=C(CCCCCn1c(=S)[nH]c2cc3c(cc2c1=O)OCO3)N1CCN(Cc2ccccc2)CC1	83	77.5% (inactive)	83% (inactive)	7.46% (inactive)	55.3	62.7	-4.73% (inactive)	-0.66% (inactive)								
CC(C)(C)NS(=O)(=O)c1ccc(CCC(=O)O)cc1			100% (inactive)	-5.2% (inactive)	100	94.8	-3.42% (inactive)	-1.45% (inactive)	105% (inactive)	94.8% (inactive)						
CC1(C)CC(=O)C(C=NC(CCC(N)=O)C(=O)O)=C(O)C1 (centres undefined)			96% (inactive)	8.63% (inactive)	83.3	91.9	-8.22% (inactive)	0.18% (inactive)	96.5% (inactive)	91.9% (inactive)						
CCOc1ccccc1-c1nc(-c2ccc(C)nc2OC)no1			123% (inactive)	-0.315% (inactive)	82.2	81.9	-0.78% (inactive)	5.74% (inactive)	95.9% (inactive)	81.9% (inactive)						
Cc1ccc(-c2ccc(=O)n(CC(=O)NCCCN3CCCCC3C)n2)cc1 (centres undefined)			97% (inactive)	-3.54% (inactive)	95.4	91.9	-0.39% (inactive)	-6.56% (inactive)	99% (inactive)	91.9% (inactive)						
COc1ccc(-c2nc(N)nc(C)c2Oc2ccccc2Br)c(O)c1	96	74% (inactive)	96% (inactive)	-12.7% (inactive)	17.8	5.08	-4.34% (inactive)	57.6% (active)		5.08% (active)						
CC(CC(=O)NCc1ccccc1)C1CCCO1 (centres undefined)			130% (inactive)	2.22% (inactive)	91.2	93.4	-2.21% (inactive)	4.75% (inactive)	102% (inactive)	93.4% (inactive)						
O=C(NCc1cccnc1)c1cccc(C(F)(F)F)c1			87% (inactive)	16% (inactive)	95.7	112	-5.34% (inactive)	6.55% (inactive)	109% (inactive)	112% (inactive)						
CC1=C(C(=O)OCC(C)C)C(c2cc3c(cc2Br)OCO3)NC(=O)N1C (centres undefined)	99	75% (inactive)	99% (inactive)	-12.5% (inactive)	101	88.9	-1.82% (inactive)	-3.83% (inactive)		88.9% (inactive)	0.885% (inactive)	-13.9% (inactive)	-2.54% (inactive)	81.2% (inactive)	68.4% (inactive)	-0.395% (inactive)
CCOc1cc(NC(=O)c2ccco2)c(OCC)cc1NC(=O)CCc1ccc(OC)cc1	89	88% (inactive)	89% (inactive)	-9.95% (inactive)	88.6	78.7	2% (inactive)	1.31% (inactive)		78.7% (inactive)						
O=C(Cn1c(=O)oc2ccccc21)N1CCN(c2ccccc2)CC1			94% (inactive)	-3.33% (inactive)	92.1	88.8	-8.63% (inactive)	8.18% (inactive)	104% (inactive)	88.8% (inactive)						
CN(C)CCCN1c2ccccc2Sc2ccccc21			66.5% (inactive)	-8.33% (inactive)	83	74.7			74.2% (inactive)	74.7% (inactive)						
Cc1ccc2c(CC(=O)OCc3csc(C)n3)coc2c1			106% (inactive)	2.5% (inactive)	96	98.5	-8.78% (inactive)	3.77% (inactive)	90.3% (inactive)	98.5% (inactive)						
Cc1ccccc1NC(=O)CN1CCC(NC(=O)Nc2ccccc2)CC1			108% (inactive)	-4.37% (inactive)	89.1	84.8	-7.7% (inactive)	-3.64% (inactive)	104% (inactive)	84.8% (inactive)						
CC(C)N=c1cc2n(-c3ccc(Cl)cc3)c3ccccc3nc-2cc1Nc1ccc(Cl)cc1			102% (inactive)	-6.59% (inactive)	71	64.4			9.11% (active)	64.4% (inactive)						
Cn1c(=O)n(CCN2CCOCC2)c(=O)c2c1nc1n2CCN1c1ccccc1	41.5	102% (inactive)		4.43% (inactive)	63.5	67.9	3.51% (inactive)	-2.54% (inactive)	52.8% (inactive)	67.9% (inactive)						
CCN(CCCCOC(=O)c1ccc(OC)c(OC)c1)C(C)Cc1ccc(OC)cc1 (centres undefined)			88% (inactive)	6.16% (inactive)	72.8	78.9			64.4% (inactive)	78.9% (inactive)						
Cc1cc(C)c2c(=O)[nH]c(=O)n(Cc3ccccc3)c2n1	64	75.5% (inactive)		10.9% (inactive)	84.8	95.7	-5.26% (inactive)	6.55% (inactive)	81.7% (inactive)	95.7% (inactive)						
